ROCK2 blocker: inhibitors of human ROCK2 kinase, primary screen, biochemical, high-throughput, luminescence; actives 0.35% (n = 60,000); inhibition, % at 6 µM; purified ROCK2, Kinase-Glo ATP depletion luminescence; AID 604, 2007;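 active = inhibition above the screen-wide mean inhibition plus 3 SD, cut at about 18% in these data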;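 note: plate controls were DMSO wells for no effect and Y-27632 control wells after no-enzyme background subtraction for full effect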
D1 allo mod: D1 CRE-luciferase signal change, two-sided – cell-based, HEK293 D1, dopamine EC30, D1 allosteric modulator project, primary screen; AID 641, 2007; D(1A) dopamine receptor (Homo sapiens), P21728; B-score at 10 µM; dopamine EC30 potentiation; actives deviate in either direction; actives 5.9% (n = 58,000);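 active = luminescence count or its row- and column-corrected plate score outside the 99.7% band of the plate's sample wells, on either side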
PKA kinase inh: inhibitors of human PKA kinase activity, primary screen, biochemical, ATP-depletion luminescence, Kemptide substrate. cAMP-dependent protein kinase catalytic subunit alpha (Homo sapiens), P17612. PKA Kemptide phosphorylation, Kinase-Glo ATP luminescence. inhibition, % at 6 µM. actives 0.1% (n = 65,000). AID 524, 2006;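 active = inhibition above the screen-wide mean inhibition plus 3 SD, cut at about 21% in these data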
DAT uptake mod: changed hDAT dopamine uptake under cocaine IC80, either direction, primary screen, cocaine antagonist project, cell-based, LLC-PK1 hDAT, [14C]-dopamine uptake, MLSMR | Sodium-dependent dopamine transporter (Homo sapiens), Q01959 | LLC-PK1 hDAT cells, [14C]-dopamine uptake with cocaine IC80; actives deviate in either direction | B-score at 10 µM | actives 1.3% (n = 110,000);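 active = Z score or B-score, a plate-position-corrected score, falls beyond the plate's 99.7% confidence bounds, in either direction; inactive = both scores lie inside the 99.7% bounds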;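 note: scored against the spread of the other compound wells on the same plate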
D1 mod confirm: D1 receptor positive allosteric modulators, retest, confirmation, cell-based, HEK293 D1, CRE-luciferase, duplicate | shares compounds with D1 allo mod | dopamine EC30 potentiation; active compounds read high | luminescence at 10 µM | actives 88% (n = 2,200);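 active = luminescence in either of two replicates above the same-plate mean plus 3 SD of the low-dose dopamine control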
D1 no dopamine: D1 receptor agonism without dopamine, confirmation, mechanism study for D1 allosteric modulator project, cell-based, HEK293 D1, CRE-luciferase, secondary assay 1. AID 646, 2007. shares compounds with D1 allo mod. actives 0.8% (n = 1,900). luminescence, no dopamine; active compounds read high. luminescence at 10 µM; in the data active = luminescence above about 3900
Isoprot counter: counter-screen for D1 modulators: isoproterenol response in HEK293 cells | AID 647 | calls only at 10 µM | shares compounds with D1 allo mod | HEK293 D1 CRE-luciferase, isoproterenol EC30 counter-screen | actives 63% (n = 2,200);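 active = luminescence in either replicate above plate mean of wells with a partly effective reference agonist dose plus 3 SD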;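 note: isoproterenol raises cAMP through native beta-adrenoceptor Gs so signal bypasses D1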
* marks the source's active call; other numbers are inactive results. This is one part of a sample in which hits are shown more often than they occur.

For CC(=O)Nc1ccc(S(=O)(=O)N2CCN(C)CC2)cc1 the results were DAT uptake mod -1.38.
Cc1nc2c3ccccc3n(CC#N)c(=O)n2n1 was read as ROCK2 blocker 5.3, D1 allo mod 4.69*, PKA kinase inh 3.1, DAT uptake mod -1.27, D1 mod confirm 8580* and Isoprot counter active.
For CCOc1cc(CNn2nnnc2N)cc(Cl)c1OCC(=O)NC(C)(C)C the results were DAT uptake mod 0.702.
CCOC(=O)C(NC(=O)Nc1ccccc1)(OCC)C(F)(F)F (stereo not given) was read as ROCK2 blocker 2.7, D1 allo mod -0.095, PKA kinase inh 3.5 and DAT uptake mod -0.34.
Screening CCOc1ccccc1-c1nc(SCC(=O)O)n[nH]1 returned ROCK2 blocker 2.6, D1 allo mod 3.82*, PKA kinase inh 8.4, DAT uptake mod 0.012, D1 mod confirm 5488, D1 no dopamine 1396 and Isoprot counter inactive.
For CSc1nnc(-c2ccco2)c(-c2ccco2)n1 the results were ROCK2 blocker 2.1, D1 allo mod 4.15*, PKA kinase inh 4.9, DAT uptake mod -2.26, D1 mod confirm 10584* and Isoprot counter active.
COC(=O)CSc1nc(C)cc(Oc2ccccc2)n1 was read as ROCK2 blocker 1.4, D1 allo mod 12.3*, PKA kinase inh -8.0, DAT uptake mod 0.431, D1 mod confirm 13148* and Isoprot counter active.
Screening CCSc1nnc(-c2ccncc2)o1 returned DAT uptake mod 0.25.
Screening CCOC(=O)Cn1c(=O)oc2cc(S(=O)(=O)NCCc3ccc(OCC)c(OCC)c3)ccc21 returned ROCK2 blocker 7.3, D1 allo mod -0.887, PKA kinase inh 5.4 and DAT uptake mod 1.04.
Screening COC(=O)CSc1nnc(-c2ccco2)n1-c1ccc(C)cc1 returned ROCK2 blocker 7.0, D1 allo mod 14.9*, PKA kinase inh 4.4, DAT uptake mod 1.48, D1 mod confirm 17312*, D1 no dopamine 1612 and Isoprot counter active.
For O=c1c2cn[nH]c2nc(SCc2ccc3c(c2)OCCO3)n1-c1ccccc1 the results were D1 allo mod 7.9*, PKA kinase inh 9.0, DAT uptake mod -0.0379, D1 mod confirm 11032*, D1 no dopamine 1768 and Isoprot counter active.
Screening N#Cc1nc(-c2ccco2)oc1NCc1ccco1 returned ROCK2 blocker 5.2, D1 allo mod 9.47*, PKA kinase inh 12.1, DAT uptake mod -1.27, D1 mod confirm 13820*, D1 no dopamine 1564 and Isoprot counter active.
`COc1cccc(C2=CC(=O)CC(C)(C)C2)n1` gave DAT uptake mod -1.15.
`CC(C)n1c(SCC(=O)N2c3ccccc3Sc3ccccc32)nc2c1c(=O)n(C)c(=O)n2C` gave ROCK2 blocker 2.9, D1 allo mod 5.18*, PKA kinase inh 3.1, DAT uptake mod -0.00845, D1 mod confirm 12564* and Isoprot counter active.
CCOC(=O)c1ccc(NC(=O)C2CCN(S(=O)(=O)c3ccccc3)CC2)cc1 was read as ROCK2 blocker 2.2, D1 allo mod -1.34, PKA kinase inh 6.1 and DAT uptake mod 0.788.
Cc1csc(SCC(=O)Nc2ncc(Cl)c(C)c2Cl)n1 was read as DAT uptake mod -1.3.
